Measured values published in ChEMBL document CHEMBL1961873, “Compounds: GSK PKIS; Assays: Nanosyn kinase panel” (2012).

Columns and labels:
[1] = target: Sphingosine kinase 1 (Homo sapiens) (UniProt Q9NYA1); details: at 1 µM;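 note: mean SPHK1 inhibition value reported from the GSK PKIS kinase panel screen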
[2] = target: T1, Sphingosine kinase 2 (Homo sapiens) (UniProt Q9NRA0); details: at 0.1 µM
T1 sequence (whole entry): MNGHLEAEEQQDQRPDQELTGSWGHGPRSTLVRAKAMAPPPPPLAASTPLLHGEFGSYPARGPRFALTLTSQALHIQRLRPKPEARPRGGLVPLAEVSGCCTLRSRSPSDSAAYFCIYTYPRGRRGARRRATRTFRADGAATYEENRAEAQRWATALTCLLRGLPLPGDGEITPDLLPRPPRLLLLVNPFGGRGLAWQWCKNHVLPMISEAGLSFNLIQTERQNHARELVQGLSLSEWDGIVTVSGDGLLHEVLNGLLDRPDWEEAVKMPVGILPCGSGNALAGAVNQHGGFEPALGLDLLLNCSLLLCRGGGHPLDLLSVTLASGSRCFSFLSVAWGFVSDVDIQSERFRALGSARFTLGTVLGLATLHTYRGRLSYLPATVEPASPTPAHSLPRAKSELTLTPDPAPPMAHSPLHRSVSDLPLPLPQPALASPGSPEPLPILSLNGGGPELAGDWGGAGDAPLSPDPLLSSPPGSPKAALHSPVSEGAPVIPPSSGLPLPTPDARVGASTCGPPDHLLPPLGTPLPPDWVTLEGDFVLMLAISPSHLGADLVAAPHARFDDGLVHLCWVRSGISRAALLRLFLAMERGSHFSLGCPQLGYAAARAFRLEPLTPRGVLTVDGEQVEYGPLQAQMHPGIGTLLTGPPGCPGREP

[3] = target: T1, Sphingosine kinase 2 (Homo sapiens); details: at 1 µM
[4] = target: Casein kinase II subunit alpha (Homo sapiens) (UniProt P68400); details: at 0.1 µM
[5] = target: Casein kinase II subunit alpha (Homo sapiens) (UniProt P68400); details: at 1 µM
[6] = target: T2, Inhibitor of nuclear factor kappa-B kinase subunit alpha (Homo sapiens) (UniProt O15111); details: at 0.1 µM
T2 sequence (whole entry): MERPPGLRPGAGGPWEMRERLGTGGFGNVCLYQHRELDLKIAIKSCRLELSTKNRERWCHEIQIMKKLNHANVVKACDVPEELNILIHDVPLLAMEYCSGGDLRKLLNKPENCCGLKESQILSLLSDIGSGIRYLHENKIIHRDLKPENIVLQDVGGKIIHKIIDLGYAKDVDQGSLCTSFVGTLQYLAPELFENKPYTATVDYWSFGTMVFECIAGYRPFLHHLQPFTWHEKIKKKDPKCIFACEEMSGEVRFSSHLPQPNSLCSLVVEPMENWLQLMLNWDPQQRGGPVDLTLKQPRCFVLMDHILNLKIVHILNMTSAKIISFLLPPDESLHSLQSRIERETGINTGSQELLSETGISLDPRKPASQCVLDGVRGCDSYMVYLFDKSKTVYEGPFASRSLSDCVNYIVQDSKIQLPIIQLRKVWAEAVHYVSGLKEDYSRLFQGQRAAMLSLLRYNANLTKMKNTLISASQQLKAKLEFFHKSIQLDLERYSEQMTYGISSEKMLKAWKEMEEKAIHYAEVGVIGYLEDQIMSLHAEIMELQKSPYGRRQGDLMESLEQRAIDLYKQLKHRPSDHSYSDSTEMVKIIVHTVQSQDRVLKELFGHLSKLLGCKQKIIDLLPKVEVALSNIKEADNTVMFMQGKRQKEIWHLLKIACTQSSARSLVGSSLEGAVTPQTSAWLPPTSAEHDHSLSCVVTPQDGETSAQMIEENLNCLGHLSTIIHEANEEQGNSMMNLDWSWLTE

[7] = target: T2, Inhibitor of nuclear factor kappa-B kinase subunit alpha (Homo sapiens); details: at 1 µM
[8] = target: T3, Inhibitor of nuclear factor kappa-B kinase subunit beta (Homo sapiens) (UniProt O14920); details: at 0.1 µM
T3 sequence (whole entry): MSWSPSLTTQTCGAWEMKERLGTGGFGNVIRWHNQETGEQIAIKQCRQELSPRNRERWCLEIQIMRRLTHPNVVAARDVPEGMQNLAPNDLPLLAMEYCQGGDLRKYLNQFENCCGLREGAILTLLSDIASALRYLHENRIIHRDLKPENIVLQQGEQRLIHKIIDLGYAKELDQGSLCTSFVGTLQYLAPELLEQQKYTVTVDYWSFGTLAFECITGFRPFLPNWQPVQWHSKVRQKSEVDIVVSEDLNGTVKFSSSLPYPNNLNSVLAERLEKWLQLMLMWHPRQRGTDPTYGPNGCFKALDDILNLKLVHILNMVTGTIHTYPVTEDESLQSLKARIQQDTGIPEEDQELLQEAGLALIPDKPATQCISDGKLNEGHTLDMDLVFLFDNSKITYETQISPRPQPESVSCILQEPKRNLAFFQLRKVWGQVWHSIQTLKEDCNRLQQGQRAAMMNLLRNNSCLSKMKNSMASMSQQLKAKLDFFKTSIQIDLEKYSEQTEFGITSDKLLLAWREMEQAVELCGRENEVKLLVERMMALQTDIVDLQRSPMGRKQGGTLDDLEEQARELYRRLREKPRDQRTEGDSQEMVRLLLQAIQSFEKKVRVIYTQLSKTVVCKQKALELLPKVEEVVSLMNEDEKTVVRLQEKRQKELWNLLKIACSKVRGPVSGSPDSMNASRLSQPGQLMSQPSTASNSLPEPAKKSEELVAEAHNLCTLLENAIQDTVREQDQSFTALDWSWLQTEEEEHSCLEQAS

[9] = target: T3, Inhibitor of nuclear factor kappa-B kinase subunit beta (Homo sapiens); details: at 1 µM
[10] = target: T4, Inhibitor of nuclear factor kappa-B kinase subunit epsilon (Homo sapiens) (UniProt Q14164); details: at 0.1 µM;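 note: mean inhibition of IKKε reported, from the GSK PKIS dataset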
T4 sequence (whole entry): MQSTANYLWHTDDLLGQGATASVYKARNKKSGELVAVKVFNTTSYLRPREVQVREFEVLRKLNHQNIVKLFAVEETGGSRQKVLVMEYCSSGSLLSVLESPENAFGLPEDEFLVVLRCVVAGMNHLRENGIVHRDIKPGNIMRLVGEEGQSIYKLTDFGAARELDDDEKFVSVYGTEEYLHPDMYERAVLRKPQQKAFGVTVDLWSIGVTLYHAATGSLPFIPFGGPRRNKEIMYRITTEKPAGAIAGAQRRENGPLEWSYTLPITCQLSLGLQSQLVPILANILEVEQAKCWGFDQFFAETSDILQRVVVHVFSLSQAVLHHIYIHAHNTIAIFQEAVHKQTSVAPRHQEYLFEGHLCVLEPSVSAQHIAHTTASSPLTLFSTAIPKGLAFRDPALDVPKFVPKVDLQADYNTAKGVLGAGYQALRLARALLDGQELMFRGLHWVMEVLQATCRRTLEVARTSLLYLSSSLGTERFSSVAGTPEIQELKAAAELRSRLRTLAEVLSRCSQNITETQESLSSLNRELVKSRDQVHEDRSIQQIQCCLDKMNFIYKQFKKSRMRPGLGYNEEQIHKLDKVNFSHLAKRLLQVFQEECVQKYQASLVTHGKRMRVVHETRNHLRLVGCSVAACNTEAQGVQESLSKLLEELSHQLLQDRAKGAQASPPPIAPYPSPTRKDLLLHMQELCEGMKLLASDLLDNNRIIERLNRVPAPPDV

Casein kinase II subunit alpha (Homo sapiens), sequence (P68400 whole entry, looked up): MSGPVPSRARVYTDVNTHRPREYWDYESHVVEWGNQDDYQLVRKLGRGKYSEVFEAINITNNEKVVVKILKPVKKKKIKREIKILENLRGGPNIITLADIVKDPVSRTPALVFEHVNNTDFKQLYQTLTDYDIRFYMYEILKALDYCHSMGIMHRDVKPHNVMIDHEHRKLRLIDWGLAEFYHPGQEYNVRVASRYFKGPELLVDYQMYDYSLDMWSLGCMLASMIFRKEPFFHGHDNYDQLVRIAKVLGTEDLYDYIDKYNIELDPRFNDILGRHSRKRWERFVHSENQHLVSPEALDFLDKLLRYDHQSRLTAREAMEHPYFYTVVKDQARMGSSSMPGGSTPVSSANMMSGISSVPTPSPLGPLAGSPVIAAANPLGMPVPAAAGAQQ
Sphingosine kinase 1 (Homo sapiens), sequence (Q9NYA1 whole entry): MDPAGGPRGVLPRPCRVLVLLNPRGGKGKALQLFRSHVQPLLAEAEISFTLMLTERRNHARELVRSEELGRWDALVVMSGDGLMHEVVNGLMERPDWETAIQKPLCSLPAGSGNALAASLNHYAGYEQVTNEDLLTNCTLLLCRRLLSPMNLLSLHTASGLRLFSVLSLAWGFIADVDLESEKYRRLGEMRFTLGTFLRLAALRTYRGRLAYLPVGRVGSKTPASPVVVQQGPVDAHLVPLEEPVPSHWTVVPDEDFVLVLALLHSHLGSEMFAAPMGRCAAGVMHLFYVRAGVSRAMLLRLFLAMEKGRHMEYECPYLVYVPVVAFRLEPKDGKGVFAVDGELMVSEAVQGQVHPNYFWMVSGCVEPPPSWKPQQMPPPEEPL

Row | SMILES | inhibition [1] [%] | inhibition [2] [%] | inhibition [3] [%] | inhibition [4] [%] | inhibition [5] [%] | inhibition [6] [%] | inhibition [7] [%] | inhibition [8] [%] | inhibition [9] [%] | inhibition [10] [%]
1 | NS(=O)(=O)c1ccc(-c2cc3ccncc3cc2OCc2ccccc2)cc1 | -2.02 | -0.23 | 1 | 5.15 | 12.6 | 0.99 | 8.71 | 8.26 | 21.9 | 5.72
2 | Cc1ccc(C(=O)NC2CC2)cc1-c1ccc2[nH]ncc2c1 | -1.63 | -1.1 | 0.65 | -2.79 | -1.68 | 7.28 | -2.31 | -3.22 | -2.64 | -3.17
3 | CN(C)C(=O)O[C@@H]1CN[C@@H](C#Cc2cc3ncnc(Nc4ccc(OCc5cccc(F)c5)c(Cl)c4)c3s2)C1 | -1.68 | 0 | 0 | -1.08 | -1.78 | 6.13 | -0.14 | 4.79 | 2.73 | 0.34
4 | COc1cccc(-n2nc(C)c3c(N/N=C(\C)c4ccncc4)ncnc32)c1 | 2.22 | 0.03 | 0 | 2.16 | 6.88 | 1.96 | -2.68 | 1.3 | 1.94 | -1.8
5 | CC(C)c1ccc2c(c1)NC(=O)/C2=N/Nc1ccc(S(N)(=O)=O)cc1 | -1.85 | 0.61 | 1.73 | 4.26 | 0.39 | -1.84 | -4.08 | 1.01 | 0.14 | -1.18
6 | CCn1c(-c2nonc2N)nc2c(C#CC(C)(C)O)nc(OCCNC)cc21 | 0.34 | 0.23 | 3.77 | 3.96 | 3.67 | 8.37 | 7.87 | 7.32 | 8.81 | 15.2
7 | COC(=O)Nc1nc2cc(Oc3ccc(NC(=O)Nc4cccc(Br)c4)cc3)ccc2[nH]1 | -3.97 | 0.52 | 1.73 | 2.56 | 2.62 | 7.56 | 7.22 | 5.61 | 7.62 | 4.82
8 | NC(=O)c1sc(-n2cnc3ccccc32)cc1OCc1ccccc1Br | -0.07 | 1.77 | 0 | 5.03 | 5.76 | 4.61 | 7.53 | 4.02 | 5.66 | 8.4
9 | O=C1Nc2ccccc2/C1=C/Nc1ccc2[nH]c(=O)[nH]c2c1 | -0.67 | -0.03 | -2.68 | 3.81 | 13.9 | 12.9 | 10.2 | 7.85 | 11.6 | 8.71
10 | N#Cc1c(NC(=O)c2ccccc2F)sc2c1CCCC2 | 1.37 | 0.4 | -1.81 | 2.62 | 1.09 | 2.43 | 5.52 | -1.19 | -1.36 | -2.08
11 | NS(=O)(=O)c1ccc(Nc2cc(-c3cccc(O)c3)n[nH]2)cc1 | -2.64 | 0.05 | -0.8 | 2.68 | 3.26 | 2.32 | 2.31 | 4.33 | 5.24 | 6.1
12 | CCS(=O)(=O)c1ccc(OC)c(Nc2nccc(N(C)c3ccc4c(C)n[nH]c4c3)n2)c1 | -1.1 | -0.07 | -0.93 | 13.8 | 7.45 | 12 | 6.37 | 8.64 | 7.82 | 7.85
13 | NS(=O)(=O)c1ccc(N/N=C2\C(=O)Nc3ccc(Cl)cc32)cc1 | -4.27 | 0 | -3.44 | 4.94 | 14 | -0.36 | 10.7 | 4.8 | 5.46 | 7.49
14 | Cc1nc(-c2ccccc2)n2nc(NCCCN3CCOCC3)ncc12 | -2.26 | -1.13 | -0.14 | 13.3 | 6.84 | -0.66 | 5.55 | 2.75 | 4.98 | 4.87
15 | Cc1cc(-c2ccccn2)cc(C)c1/C=C/c1cncc(-c2nn[nH]n2)c1 | 0.83 | 0 | 0 | 7.89 | 6.35 | 5.76 | 7.54 | 4.37 | 6.71 | 7.41
16 | COc1cccc(-n2ncc3c(N/N=C/c4ccc(S(C)(=O)=O)cc4)ncnc32)c1 | 10.4 | 2.7 | -2.05 | 23.1 | 39.1 | -1.85 | -0.62 | -1.48 | -0.15 | 1.8
17 | [O-][S+]1CCN(Cc2ccc(-c3ccc4ncnc(Nc5ccc(OCc6ccccc6)c(Cl)c5)c4c3)o2)CC1 | 0.98 | 0.01 | 2.21 | 3.5 | 2.9 | 2.69 | -1.63 | 2.83 | 1.96 | 1.93
